The campaign covered roughly 1,500 compounds. About 460 (31%) were called active.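 Rule for the calls: active = viability at or below 80% at any tested concentration, marking the compound as toxic; inactive = the rest.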 These entries were drawn from the full list. A call without a number means that no potency is given here. Potency and affinity values are given separately.
Experiment: THP-1 cell cytotoxicity, dose response, cytotoxicity control for Vif-APOBEC3G degradation inhibitor project, THP-1 cells (AID 1117359)
Conditions: THP-1 viability, CellTiter-Glo luminescence, 72 h; series mostly up to 40 µM
With `CC(C)CN(C(=O)CN1CCN(c2ccc(O)cc2)CC1)c1c(N)n(CC(C)C)c(=O)[nH]c1=O` the outcome was “inactive”.
With `O=c1oc2c(O)c(O)cc3c(=O)oc4c(O)c(O)cc1c4c23` the outcome was “inactive”.
In the case of `CN(Cc1ccccc1)C(=O)C1CCCN1S(=O)(=O)c1ccc2c(c1)n(C)c(=O)c(=O)n2C` (stereo not given), the outcome is reported as “inactive”.
With `CC1(C)Cc2nc3sc(C(=O)O)c(N)c3cc2CS1` the outcome was “inactive”.
In the case of `O=c1cc2oc3cc(O)c(O)cc3c(-c3ccccc3O)c-2cc1O`, the outcome is reported as “inactive”.
With `COCCn1c(SCC(=O)Nc2cc(C)on2)nc2cc(Cl)ccc2c1=O` the outcome was “inactive”.
With `CCCCS(=O)(=O)N1CCCC(C(=O)N2CCOCC2)C1` (stereo not given) the outcome was “inactive”.
With `COc1ccc(S(=O)(=O)NNC(=O)c2sccc2-n2cccc2)cc1` the outcome was “inactive”.
For `COc1ccc(NS(=O)(=O)c2cccc(C(=O)NNC(=O)c3cccn3C)c2)cc1`, the outcome was “inactive”.
With `Cc1ccc(C(=O)O)cc1-c1ccc(/C=C2/NC(=O)N(c3ccccc3)C2=O)o1` the outcome was “inactive”.
For `COC(=O)C1C(O)=C(C=Nc2ccc(N)cc2)C(=O)CC1(C)C` (stereo not given), the outcome was “inactive”.
With `COc1ccc(/C(O)=C2/C(=O)C(=O)N(c3ccccn3)C2c2ccc(F)cc2)cc1` (stereo not given) the outcome was “inactive”.
For `COC(=O)C1=C(O)/C(=C/c2cccc(OC)c2O)N=C1C`, the outcome was “inactive”.
In the case of `Cc1cc(O)c(C(C)C)cc1N=Cc1ccc([N+](=O)[O-])cc1`, the outcome is reported as “inactive”.
With `O=[N+]([O-])/C(C(Cl)=C(Cl)Cl)=C(/NC1CC1)Sc1ccccc1` the outcome was “inactive”.
With `CN1OC[C@@H]2CN(C(=O)C(C)(C)C)[C@H](c3cccc(Oc4ccccc4)c3)C[C@@H]21` the outcome was “inactive”.
In the case of `COc1ccc(C2CC(=O)Oc3cc(OC)ccc32)cc1` (stereo not given), the outcome is reported as “inactive”.
In the case of `Cc1ccc(C(=O)C2=C(O)C(=O)N(c3ncccn3)C2c2ccc(F)cc2)o1` (stereo not given), the outcome is reported as “inactive”.
In the case of `O=C(O)/C=C/c1ccc(S(=O)(=O)N2CCN(CCN3C(=O)C4C5C=CC(C5)C4C3=O)CC2)cc1` (stereo not given), the outcome is reported as “inactive”.
For `O=[N+]([O-])c1cc2ccccc2c(O)c1O`, the outcome was “inactive”.
With `O=S(=O)(O)c1cccc2c(N=Nc3ccc(O)c4ncccc34)cccc12` the outcome was “inactive”.
In the case of `CN(CC(=O)Nc1ccccc1Cl)C(=O)Cn1cc(C(F)(F)F)cc(Cl)c1=O`, the outcome is reported as “inactive”.
With `Cc1[nH]c(=O)nc(NN=Cc2ccc(Cl)cc2)c1C(=O)Nc1ccc(Cl)cc1` the outcome was “inactive”.
In the case of `CC(=C/C(=O)O)/C=C/c1ccc(Cl)o1`, the outcome is reported as “inactive”.
For `COc1ccccc1C(=O)Nc1ccc(-c2nnc(SCC(=O)O)n2C)cc1`, the outcome was “inactive”.
With `O=C(CSc1nnc(-c2ccco2)c(-c2ccco2)n1)Nc1ccccc1` the outcome was “inactive”.
For `O=[N+]([O-])c1ccc(-c2c[nH]c(=S)[nH]2)cc1`, the outcome was “inactive”.
For `CCOc1ccc(/C=C2\NC(=S)NC2=O)cc1`, the outcome was “inactive”.
With `COc1ccc(-c2cc(-c3ccco3)[nH]c(=O)c2C#N)cc1` the outcome was “inactive”.
With `CC1CCC/C(=C\Nc2ccc(C(=O)O)c(O)c2)C1=O` (stereo not given) the outcome was “inactive”.
In the case of `CCNC(=O)COC(=O)c1cc(-c2ccco2)nc2ccccc12`, the outcome is reported as “inactive”.
In the case of `CN(C)[C@@H]1C(=O)C(C(=O)NCN2CCCC2)=C(O)[C@@]2(O)C(=O)C3=C(O)c4c(O)cccc4[C@@](C)(O)C3CC12` (stereo not given in full), the outcome is reported as “inactive”.
In the case of `Cc1cc(/C=C2\SC(=S)NC2=O)c(C)n1C`, the outcome is reported as “inactive”.
With `COC(=O)Cc1ccc(NC(=S)NNC(=O)C2CC2)cc1` the outcome was “inactive”.
With `O=c1[nH][nH]c(=O)c2nc(Nc3ccccc3)ncc12` the outcome was “inactive”.
In the case of `CCN(CC)c1ccc(C=Nc2ccc(N(C)C)cc2)c(O)c1`, the outcome is reported as “inactive”.
For `Cc1ccccc1NC(=O)Cc1nc(COC(=O)Cc2ccccc2F)cs1`, the outcome was “inactive”.
For `CN(C)c1ccc(/C=C/C#N)cc1`, the outcome was “inactive”.
For `CCCc1cc(=O)[nH]c(SCC(=O)c2c(C)[nH]c3ccccc23)n1`, the outcome was “inactive”.
With `COc1ccc(NC(=O)CSc2nc3c(cc2C#N)CN(C)CC3)cc1` the outcome was “inactive”.
With `COc1ccc(NC2=NC(C)(CO)CS2)cc1` (stereo not given) the outcome was “inactive”.
In the case of `COc1ccc(NC(=O)CCCSc2ccccc2)cc1`, the outcome is reported as “inactive”.
For `CCOC(=O)/C(=C\c1ccccc1)NC(=O)c1ccccc1`, the outcome was “inactive”.
In the case of `COc1ccc2cc(C3C(C#N)=C(N)OC(C)=C3C(C)=O)c(Cl)nc2c1` (stereo not given), the outcome is reported as “inactive”.
In the case of `Cc1ccc(C2C(C#N)=C(N)Oc3c2oc(CO)cc3=O)o1` (stereo not given), the outcome is reported as “inactive”.
In the case of `NS(=O)(=O)c1ccc(CCNC2CC(=O)N(Cc3ccccc3)C2=O)cc1` (stereo not given), the outcome is reported as “inactive”.
In the case of `CN(Cc1cn(C)nc1-c1cccc(Cl)c1)Cc1nccn1C`, the outcome is reported as “inactive”.
For `Nc1cc(C(=O)O)ccc1N1CCCCC1`, the outcome was “inactive”.
For `Nc1ccc(N2CCN(CCCCN3C(=O)C4CCCN4C3=O)CC2)cc1` (stereo not given), the outcome was “inactive”.
In the case of `O=C(CN1C(=O)NC(c2ccc(F)cc2)C1=O)Nc1ccc2c(c1)OCCO2` (stereo not given), the outcome is reported as “inactive”.
For `COc1cccc(NC(=O)N2CCN(c3nnnn3-c3ccccc3)CC2)c1`, the outcome was “inactive”.
For `O=C(Cn1c(=O)oc2ccccc21)N1CCN(S(=O)(=O)c2ccccc2)CC1`, the outcome was “inactive”.
In the case of `CC(C)(C)c1ccc(NC(=S)NCc2cccnc2)cc1`, the outcome is reported as “inactive”.
With `O=S(=O)(c1ccc(OCC(O)CN2CCC(Cc3ccccc3)CC2)cc1)N1CCOCC1` (stereo not given) the outcome was “inactive”.
In the case of `C/C(=N\NC(=O)c1cnccn1)c1ccc([N+](=O)[O-])cc1`, the outcome is reported as “inactive”.
In the case of `N/C(=N\OC(=O)COc1ccc([N+](=O)[O-])cc1)c1cccnc1`, the outcome is reported as “inactive”.
With `O=C1CC(Nc2ccc(N3CCOCC3)cc2)C(=O)N1Cc1ccccc1` (stereo not given) the outcome was “inactive”.
In the case of `Cc1cc(SCC2=NNC(=O)C2)c(Cl)cc1Cl`, the outcome is reported as “inactive”.
For `CC(C)Cc1nc2oc3c(NCC(C)O)ncnc3c2c2c1CCCC2` (stereo not given), the outcome was “inactive”.
In the case of `CCCCc1nc2sc3c(=O)[nH]cnc3c2c2c1CCCC2`, the outcome is reported as “inactive”.
In the case of `CCCCc1cc(C(=O)Cc2ccccn2)c(O)cc1O`, the outcome is reported as “inactive”.
With `COc1ccc(C(=O)OCC(=O)c2c(N)n(C)c(=O)n(C)c2=O)cc1OC` the outcome was “inactive”.
With `NC(=O)C1Cc2ccccc2CN1C(=O)c1nn(Cc2ccccc2)c(=O)c2ccccc12` (stereo not given) the outcome was “inactive”.
For `Cc1cccc2nc(C(=O)Nc3cccc(C(=O)NC4CC4)c3)cn12`, the outcome was “inactive”.
In the case of `Cc1onc(-c2ccccc2)c1CNC(=O)C1COc2ccccc2O1` (stereo not given), the outcome is reported as “inactive”.
In the case of `O=C(O)Cc1ccc(N=Nc2c(O)c(C(=O)O)cc3ccccc23)cc1`, the outcome is reported as “inactive”.
In the case of `Nc1cccc2cc(S(=O)(=O)O)ccc12`, the outcome is reported as “inactive”.
With `O=C1CC(N2CCOCC2)C(=O)N1c1ccc(Cl)cc1` (stereo not given) the outcome was “inactive”.
In the case of `O=C(O)c1ccc2c(c1)C1C=CCC1C(c1ccncc1)N2` (stereo not given), the outcome is reported as “inactive”.
In the case of `S=C1NC2(CCCCCC2)N=C1c1ccccc1`, the outcome is reported as “inactive”.
In the case of `CC(NC(=O)c1ccco1)C1CCCO1` (stereo not given), the outcome is reported as “inactive”.
In the case of `S=c1[nH]nc(Cn2nnc3ccccc32)n1-c1ccccc1`, the outcome is reported as “inactive”.
In the case of `C/C=C/c1ccc(OCC(=O)N2CCc3cc(OC)c(OC)cc3C2)c(OC)c1`, the outcome is reported as “inactive”.
For `COc1cc(/C=N/NC(=O)c2ccc(NS(=O)(=O)c3cccs3)cc2)cc(OC)c1O`, the outcome was “inactive”.
For `COc1ccccc1/C=C/C=C1N=C(/C=C/c2ccc(Cl)cc2)OC/1=O`, the outcome was “inactive”.
In the case of `COc1cc(/C=C(\CC(=O)O)c2nc3ccccc3s2)cc(OC)c1O`, the outcome is reported as “inactive”.
In the case of `CCc1ccccc1NC(=O)N1CCc2ccccc21`, the outcome is reported as “inactive”.
For `CCN1CNC(=S)N(CCc2ccccc2)C1`, the outcome was “inactive”.
With `Cc1cc(C)n2nc(C(=O)OCC(=O)N(C)CC(=O)Nc3ccc(F)cc3)nc2n1` the outcome was “inactive”.
For `CCN1CCN(C(=O)CN(C)S(=O)(=O)c2ccc(OC)c(C)c2)CC1`, the outcome was “inactive”.
With `CCOC(=O)CNC(=O)Cn1cnc2c(nnn2-c2ccc(F)cc2)c1=O` the outcome was “inactive”.
With `COC/C=C/C1=CC2=CC(=O)C(C)(OC(=O)C3CCCC3)C(=O)C2=CO1` (stereo not given) the outcome was “inactive”.
With `Clc1ccccc1N=Nc1ccccn1` the outcome was “inactive”.
For `CCOC(=O)C1CCCC12Nc1cccc3cccc(c13)N2` (stereo not given), the outcome was “inactive”.
With `COc1cc(OC)c2c(c1O)OC(c1ccccc1)CC2=O` (stereo not given) the outcome was “inactive”.
In the case of `Cc1noc(C)c1COc1ccc(C(=O)OCC(=O)N2c3ccccc3NC(=O)C2(C)C)cc1`, the outcome is reported as “inactive”.
With `CCOc1ccc(NC(=O)C2CCCN(S(=O)(=O)c3c(C)nn(C)c3C)C2)cc1` (stereo not given) the outcome was “inactive”.
For `CC(=O)c1sc(C(=O)O)c(-c2ccco2)c1-c1ccco1`, the outcome was “inactive”.
For `Cc1cc(CN2C(=O)c3ccccc3C2=O)cc(N2CCOCC2)c1`, the outcome was “inactive”.
For `O=C(CCN1C(=O)c2ccccc2C1=O)NCc1ccco1`, the outcome was “inactive”.
In the case of `CCCC(=O)C1=C(N(C)c2ccccc2)CC(C)(C)CC1=O`, the outcome is reported as “inactive”.
With `O=C(Nc1cccnc1)c1sc(Nc2ccccc2F)nc1-c1ccccc1` the outcome was “inactive”.
For `O=C(COc1ccccc1Cl)c1ccc[nH]1`, the outcome was “inactive”.
With `C/C(=N\n1c(C)nc2ccccc2c1=O)c1ccc(C)o1` the outcome was “inactive”.
In the case of `O=C(O)c1cc(N2N=C(C(F)(F)F)/C(=C/C=C/c3ccco3)C2=O)ccc1Cl`, the outcome is reported as “inactive”.
In the case of `O=C1/C(=C\c2ccco2)NC(=S)N1c1ccccc1`, the outcome is reported as “inactive”.
For `O=C(O)C(Cc1ccccc1)N1C(=O)/C(=C/C=C/c2ccco2)SC1=S` (stereo not given), the outcome was “inactive”.
With `O=C1NN(c2cccc(Br)c2)C(=O)/C1=C\c1ccccc1` the outcome was “inactive”.
For `COC(=O)C1=C(C)N(Cc2ccccc2)C(=O)/C1=C\c1ccco1`, the outcome was “inactive”.
With `COc1ccc(N=C2NC(=O)/C(=C\C=C\c3ccco3)S2)cc1` the outcome was “inactive”.
In the case of `O=C(Nc1ccc(Cl)cc1)Nc1ccc(N2CCC(C(F)(F)F)CC2)nc1`, the outcome is reported as “inactive”.
With `CC1CC(C)CN(C(=O)CSCC(=O)O)C1` (stereo not given) the outcome was “inactive”.
For `Cn1c(C(=O)N[C@@H](C(=O)O)c2ccccc2)cc2cc(Cl)ccc21`, the outcome was “inactive”.
For `C#Cc1ccc([C@H]2C=C(C(=O)N3CCOCC3)O[C@@H](OCc3ccc(CO)cc3)C2)cc1`, the outcome was “inactive”.
For `Cc1cc(=O)n2nc(N3CCCC(C(=O)NC4CCC(C)CC4)C3)sc2n1` (stereo not given), the outcome was “inactive”.
In the case of `O=C(O)Cc1cccc(=O)c(O)c1C(=O)O`, the outcome is reported as “inactive”.
In the case of `COc1cc(NC(=O)c2noc3c2CCC3)c(OC)cc1Cl`, the outcome is reported as “inactive”.
With `CCOC(=O)C(=O)NCc1ccc(/C=C2/N=C(C)C(C(=O)OCC)=C2O)o1` the outcome was “inactive”.
In the case of `CN(C)c1nc(OCCNC(=O)COc2ccc(Cl)cc2Cl)nc(N2CCOCC2)n1`, the outcome is reported as “inactive”.
With `CC(=O)c1ccc(-c2nnc(CCC(=O)N(C)Cc3c(C)nc4ccccn34)o2)s1` the outcome was “inactive”.
